HSF-1 act: HSF-1 activators, primary screen, NIH3T3-HGL cells, MG132 stress, luminescence, single point | actives 1.7% (n = 300,000) | activation, % at 9 µM | NIH3T3-HGL HSF-1 luciferase reporter, 8 h; 100% = twice DMSO control signal;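 active means mean replicate activation of at least 50% with a set share of replicates each reaching 50%; inconclusive means only one of those two conditions met; inactive means mean below 50% and too few replicates reaching it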
HSF1 inh: HSF1 inhibitors in luciferase reporter cells, primary screen, cell-based, NIH3T3, luminescence. NIH3T3-HGL HSE-luciferase, MG132-induced, luminescence 8 h; stronger effect = lower value. activity change, negative = inhibition, % at 7.5 µM (by protocol). actives 0.77% (n = 300,000);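 active means more than half of replicate wells show activity change below -50%, luminescence cut by over half; inconclusive means some wells, but at most half, below -50%; inactive means no replicate well below -50%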;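 further: luciferase reports HSF-1 transcriptional activity via heat shock element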
MITF TRPM1 HTS: activators of MITF-driven TRPM1 promoter reporter, primary screen, cell-based, SK-MEL-5, luciferase, single point; activation, % at 12.5 µM; SK-MEL-5 TRPM1-promoter luciferase, 24 h; % of positive control, neutral wells = 0; actives 0.75% (n = 300,000);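 active means mean activation of at least 80% with every replicate also reaching 80%; inconclusive means mean reaches 80% but some replicate falls short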
Wnt bcat act: Wnt/beta-catenin pathway activators, primary screen, cell-based, plate reader, single point; actives 1.2% (n = 300,000); Wnt/beta-catenin reporter cell assay, activator; activation, % at 9.35 µM; in the data active means activation above about 30%, passing the limit was not always enough; inconclusive means no clear call, values can overlap the other calls
esBAF inh: Bmi1 luciferase reporter increase in mESCs, primary screen, esBAF inhibitor project, mouse ES cells, Bmi1 luciferase knock-in, single point; 24 h; 100% = twice the neutral-well signal; reporter increase, % at 12.5 µM; actives 2% (n = 350,000); AID 602393, 2012; in the data active means activation above about 40%; inconclusive means no clear call, values can overlap the other calls;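 further: a rise in the Bmi1 reporter signal indicates esBAF inhibition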
SMARCA2 activ: SMARCA2 (BRM) function activators, primary screen, cell-based, luminescence, high throughput; AID 652017, 2013; MG213 cells, MMTV-luciferase reporter, dexamethasone, overnight; activation, % at 9.1 µM; actives 1% (n = 370,000); in the data active means activation above about 7.8%
Each line names hits and unclear results; the compound was inactive in the other large screens; ! = not active in a repeat. This is a sample that favours compounds with a hit; in the whole collection about 4.3% have one here.

CCOC(=O)COc1c(OC)cc(Cl)cc1C1Nc2ccccc2C(=O)N1c1cccc(C)c1 (centres undefined)	esBAF inh inconclusive (no result: Wnt bcat act)
C[C@H]1CN([C@@H](C)CO)C(=O)Cc2cc(NS(=O)(=O)c3ccc(Cl)cc3)ccc2O[C@@H]1CN(C)S(C)(=O)=O	none (no result: HSF-1 act, HSF1 inh, MITF TRPM1 HTS, Wnt bcat act, SMARCA2 activ)
CC(=O)c1cccc(NC(=O)CCCOc2ccc(C)cc2)c1	none
Cn1c(-c2ccccc2)c(/C=N/NC(=O)c2ccc(O)cc2)c2ccccc21	esBAF inh 63
O=C(c1cc(-c2ccccc2)on1)N1CCCC1	none (no result: Wnt bcat act)
CCc1ccc(N2CN(CCc3ccccc3)CNC2=S)cc1	none (no result: HSF-1 act, HSF1 inh, MITF TRPM1 HTS, esBAF inh)
O=C(N[C@H]1C=C[C@H](CC(=O)N2CCOCC2)O[C@H]1CO)c1cccc(F)c1	none (no result: HSF-1 act, HSF1 inh, MITF TRPM1 HTS, Wnt bcat act, SMARCA2 activ)
O=C(Nc1cccc(Cl)c1)OCCOc1ccccc1	esBAF inh 61
O=C(NCCSc1ccc(Br)cc1)c1ccccc1	none (no result: esBAF inh)
C[C@@H]1CCCCO[C@@H](CN(C)S(C)(=O)=O)[C@@H](C)CN([C@H](C)CO)C(=O)c2cc(NC(=O)c3ccncc3)ccc2O1	none (no result: HSF-1 act, HSF1 inh, MITF TRPM1 HTS, Wnt bcat act, SMARCA2 activ)
C=CCN(C(=O)c1oc2c(Cl)cc(C)cc2c1C)C1CCS(=O)(=O)C1 (centres undefined)	MITF TRPM1 HTS 111, esBAF inh 64
CCCC1Oc2ccccc2C(=O)N(CC(=O)c2ccc3c(c2)OCCO3)C1=O (centres undefined)	esBAF inh 60.5
CCN(CC)c1ccc(C(=C2C=CC(=[N+](CC)CC)C=C2)c2ccccc2)cc1	HSF-1 act 95, HSF1 inh 95 (no result: esBAF inh)
CCOC(=O)c1ccc(NC(=O)NS(=O)(=O)c2ccc(C)cc2)cc1	HSF1 inh -58 (no result: Wnt bcat act)
COC(=O)c1cc(OC)c(OC)cc1NC(=S)NC(=O)c1ccco1	HSF-1 act 73
C[C@H]1CN([C@@H](C)CO)C(=O)c2cc(C3=CCCCC3)cnc2O[C@@H]1CN(C)C(=O)c1cccnc1	none (no result: HSF-1 act, HSF1 inh, MITF TRPM1 HTS, Wnt bcat act, SMARCA2 activ)
Cc1cc(NC(=O)c2ccccc2F)ncc1NC(=O)c1cccs1	esBAF inh 50
Fc1ccc(N2C(=S)SC(=Nc3ccccc3)C2=Nc2ccccc2)cc1	Wnt bcat act 57.6 (no result: HSF-1 act, HSF1 inh, esBAF inh)
O=C(/C=C/c1ccc(Br)o1)Nc1nccs1	HSF-1 act 83, Wnt bcat act 43 (no result: esBAF inh)
Cc1cc(C)c(S(=O)(=O)N/N=C/c2ccc3c(c2)OCO3)c(C)c1	HSF1 inh -55.4
CCOC(=O)c1cnc(SCC(=O)N2CCN(C(=O)c3ccco3)CC2)nc1N	none (no result: MITF TRPM1 HTS, Wnt bcat act)
Cc1ccccc1NC(=S)c1nc2ccccc2[nH]1	HSF-1 act 67, esBAF inh 49
COc1ccc(CN(C)C[C@@H]2Oc3c(NS(=O)(=O)c4ccc(OC)cc4)cccc3C(=O)N([C@@H](C)CO)C[C@H]2C)cc1	none (no result: HSF-1 act, HSF1 inh, MITF TRPM1 HTS, Wnt bcat act, SMARCA2 activ)
Cn1c(CN2CCOCC2)nnc1SCc1ccccc1	none
N#C/C(=C\c1ccc(Sc2ccc(Cl)cc2)o1)c1nc2ccccc2[nH]1	none (no result: HSF-1 act, HSF1 inh, esBAF inh)
CCOc1ccc(NCc2cc3cc(OC)ccc3[nH]c2=O)cc1	none (no result: esBAF inh)
c1ccc(OCCOc2cccc3cccnc23)cc1	none (no result: esBAF inh)
CO[C@@H]1CN(C)C(=O)c2ccc(NC(C)=O)cc2OC[C@H](C)N(C(=O)c2ccc(F)cc2)C[C@@H]1C	none (no result: HSF-1 act, HSF1 inh, MITF TRPM1 HTS, Wnt bcat act, SMARCA2 activ)
COc1cc(-c2nnc(CSc3nnc(Nc4ccc(C(C)C)cc4)s3)o2)cc(OC)c1OC	HSF-1 act 56 (no result: esBAF inh)
Cc1nn(-c2ccccc2Cl)c(Cl)c1/C=N/Nc1nc2ccccc2s1	HSF1 inh -84 (no result: esBAF inh)
C[C@@H]1CN([C@H](C)CO)C(=O)c2c(c3ccccc3n2C)-c2ccccc2CO[C@@H]1CN(C)C(=O)[C@@H]1CCCN1C	none (no result: HSF-1 act, HSF1 inh, MITF TRPM1 HTS, Wnt bcat act, SMARCA2 activ)
O=C(Nc1cc(F)ccc1F)N[C@@H]1CC[C@@H](CCNC(=O)c2cnccn2)O[C@@H]1CO	none (no result: HSF-1 act, HSF1 inh, MITF TRPM1 HTS, Wnt bcat act, SMARCA2 activ)
CC(C)(C)C(=O)Nc1ccc(C(=O)OC2CCCCC2)cc1	MITF TRPM1 HTS 104.6, esBAF inh 63.6 (no result: Wnt bcat act, SMARCA2 activ)
CCCCc1nc2cc(C(=O)N3CCCC(COC)C3)ccc2o1 (centres undefined)	esBAF inh 63
O=C(/C=C\Nc1ccc2c(c1)OCO2)c1ccccn1	HSF1 inh -72 (no result: Wnt bcat act, esBAF inh)
Cc1ccc2nc(NC(=O)CCNS(=O)(=O)c3cccs3)sc2c1	esBAF inh 69.6
C[C@H]1CCCCO[C@H](CN(C)C(=O)Nc2ccc(F)cc2)[C@@H](C)CN([C@@H](C)CO)C(=O)c2cc(NC(=O)Nc3ccc4c(c3)OCO4)ccc2O1	esBAF inh 51! (no result: HSF-1 act, HSF1 inh, MITF TRPM1 HTS)
COc1ccc(CNC(=O)COC(=O)c2c(NC(C)=O)sc(C)c2C)cc1OC	Wnt bcat act 46.0 (no result: HSF-1 act, HSF1 inh, MITF TRPM1 HTS)
N#C/C(=C\N1CCOCC1)c1ccccc1	none (no result: esBAF inh)
C[C@@H]1CCCCO[C@H](CN(C)C(=O)Nc2cccc3ccccc23)[C@H](C)CN([C@@H](C)CO)C(=O)c2cc(NC(=O)CCC(F)(F)F)ccc2O1	esBAF inh 45 (no result: HSF-1 act, HSF1 inh, MITF TRPM1 HTS, Wnt bcat act, SMARCA2 activ)
CNC[C@H]1Oc2ccc(NC(=O)Nc3c(C)noc3C)cc2C(=O)N([C@@H](C)CO)C[C@@H]1C	none (no result: HSF-1 act, HSF1 inh, MITF TRPM1 HTS, Wnt bcat act, SMARCA2 activ)
CCOC(=O)c1ccc(NC(=S)NC(=O)C2CCCC2)cc1	HSF1 inh -74.1
CN(C)c1nc(N)nc(-c2nc3ccccc3s2)n1	Wnt bcat act 31 (no result: esBAF inh)
O=C(C[C@@H]1CC[C@@H]2[C@H](COC[C@@H](O)CN2Cc2cccc(Cl)c2)O1)N1CCOCC1	none (no result: HSF-1 act, HSF1 inh, MITF TRPM1 HTS, Wnt bcat act, SMARCA2 activ)
CCCS(=O)(=O)NC(=O)C1(C)CCCN(C(=O)c2cccc3ccccc23)C1 (centres undefined)	none (no result: HSF-1 act, HSF1 inh, MITF TRPM1 HTS)
COc1ccc(NC(=O)/C(C#N)=C\c2ccc(OCc3ccc(C(=O)O)cc3)c(OC)c2)cc1	none (no result: esBAF inh)
O=C(NC1CCCC1)C(c1ccccc1)N(Cc1cccnc1)C(=O)Cc1cccs1 (centres undefined)	HSF-1 act 55
C[C@H](CO)N1C[C@H](C)[C@H](CN(C)S(=O)(=O)c2ccccc2)OCCCC[C@H](C)Oc2ccc(NS(=O)(=O)c3ccc(F)cc3)cc2C1=O	none (no result: HSF-1 act, HSF1 inh, MITF TRPM1 HTS, Wnt bcat act, SMARCA2 activ)
COc1ccc(-n2c(COc3ccc(C)cc3)nnc2SCC(=O)O)cc1	none
CC(C)CC1NC(=O)N(CC(=O)c2ccc3c(c2)OCCO3)C1=O (centres undefined)	Wnt bcat act 33.1 (no result: MITF TRPM1 HTS)
O=C(NCC1CCCO1)Nc1ccc(Cl)cc1 (centres undefined)	esBAF inh 45
CN1C(=O)c2cc(NC(=O)Cc3cccs3)ccc2OC[C@H]2O[C@H](CC(=O)O)CC[C@H]21	none (no result: HSF-1 act, HSF1 inh, MITF TRPM1 HTS, Wnt bcat act, SMARCA2 activ)
